From PubChem BioAssay
Most compounds without a hit are left out; they make up all but 3% or so of the library.
SNCA viab count: GF-AFC viability counterscreen for inhibitors of alpha-synuclein gene (SNCA) expression | 150,000 tested, 0.12% active | AID 1671193, 2021 | Potency, µM (series often up to 57.1 µM), inactives show top-dose activity change, negative = cytotoxicity, actives largely listed as cytotoxic | HEK-293-SNCA-luc viability, GF-AFC fluorescence, 24 h;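 also: potency is read from the fitted curve at half-maximal effect; 0% = DMSO-treated cells and -100% = medium-only wells without cells; nearly all actives have a fitted effect of over 30% in size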
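Cytotoxicity counterscreen: after 24 h compound treatment of genome-edited SNCA-luciferase HEK-293 cells, live-cell protease substrate GF-AFC read by fluorescence after 30 min; activity scaled between DMSO (0%) and medium-only (-100%), curves Hill-fitted.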
KDM5B inh: Primary screen for KDM5B Histone Demethylases FDH-coupled qHTS; Lysine-specific demethylase 5B (Homo sapiens), Q9UGL1; KDM5B demethylase, FDH-coupled NADH fluorescence (FDH is formaldehyde dehydrogenase); Potency, µM (highest dose often 57.7 µM), hits mostly inhibitors; 220,000 tested, 2.6% active; also: potency is read from the fitted curve at half-maximal effect; 0% is about no effect; nearly all actives have a fitted effect of over 70% in size
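KDM5BΔAP (200 nM final) in 50 mM HEPES pH 7.5, 0.01% Tween-20 was preincubated 10 min at RT with compound over a concentration range. Substrate mix (H3K4me3 12.5 µM, α-KG 25 µM, Fe²⁺, ascorbate, NAD⁺, FDH) was added, and NADH fluorescence change over 30 min gave dose-response curves.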
SNCA expr inhib: Primary qHTS assay for inhibitors of alpha-synuclein gene (SNCA) expression. HEK-293 SNCA-luciferase knock-in, luminescence, 24 h. Potency, µM (doses to about 57.2 µM), for inactives: at the highest dose activity change, negative = inhibition, most hits filed as inhibitors. 140,000 tested, 0.17% active. AID 1671194, 2021;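 also: potency is read from the fitted curve at half-maximal effect; plate controls were DMSO cells for no effect and cell-free wells for full effect; nearly all actives have a fitted effect of over 45% in size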
IP6K1 inhibitor: Primary qHTS assay for small molecule inhibitors of Inositol hexaphosphate kinase 1 (IP6K1); AID 1645851, 2021; activity change, % (series mostly up to about 58 µM); 140,000 tested, 0.81% active; IP6K1 kinase, ADP-Glo luminescence, 2 h; hits give low values; Inositol hexakisphosphate kinase 1 (Homo sapiens), Q92551; in the data active = activity change below about -25%; also: % is scaled to controls: 0 for no effect and ±100 for the full control effect
Target sequence (Q92551 whole entry, looked up): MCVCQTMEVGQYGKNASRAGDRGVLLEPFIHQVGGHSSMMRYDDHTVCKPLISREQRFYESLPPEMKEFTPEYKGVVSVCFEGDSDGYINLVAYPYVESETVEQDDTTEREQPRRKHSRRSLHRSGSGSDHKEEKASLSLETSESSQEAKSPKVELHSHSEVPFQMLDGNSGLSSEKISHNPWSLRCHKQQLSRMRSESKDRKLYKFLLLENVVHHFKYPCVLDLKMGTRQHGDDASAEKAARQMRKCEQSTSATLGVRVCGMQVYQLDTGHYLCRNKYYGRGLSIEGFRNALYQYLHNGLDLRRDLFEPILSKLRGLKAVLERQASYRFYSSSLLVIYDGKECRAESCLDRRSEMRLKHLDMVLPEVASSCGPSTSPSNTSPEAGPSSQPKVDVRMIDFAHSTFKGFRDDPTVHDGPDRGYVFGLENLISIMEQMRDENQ
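ADP-Glo luminescence measures ADP made by human IP6K1 during a 2 h RT reaction with ATP/IP6 (mix at 1.3 mM/130 uM); top library doses 57.5 and 19.1 uM final.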
IP6K1 conf: Confirmatory qHTS assay for small molecule inhibitors of Inositol hexaphosphate kinase 1 (IP6K1) | shares compounds with IP6K1 inhibitor | recombinant IP6K1 kinase, ADP-Glo luminescence, 2 h | Potency, µM (top dose mostly 49 µM), for inactives: at the top dose activity change, negative = inhibition, actives largely listed as inhibitors | 1,200 tested, 13% active | AID 1645852, 2021; also: potency is read from the fitted curve at half-maximal effect; % is scaled to controls: 0 for no effect and ±100 for the full control effect; nearly all actives have a fitted effect of over 65% in size
Numbers without * were called inactive; i = inactive; ? = inconclusive; / = not tested or not shown; [ ] = another dose, or the depositor's remark. Unless noted, calls follow the shape of the dose curve; as a rule, active = well fitted curve in the direction sought with a large enough effect; inconclusive = small, poorly fitted or top-dose-only effect, or another doubt; inactive = no such curve, though single readings can be large; an effect the other way counts as inactive or inconclusive.

SMILES	SNCA viab count	KDM5B inh	SNCA expr inhib	IP6K1 inhibitor	IP6K1 conf
CC(C)CCC1=NC2(CCN(C(=O)CCN3CCCCC3=O)CC2)C(=O)N1	-2.7%	i	-6.3%	-34.6*	-13.8%
Cc1cc(C(F)(F)F)nc(CCNC(=O)C2NCCc3[nH]cnc32)n1 (stereo unspecified)	-3.6%	i	13.6%	2.1	/
O=c1nc(-c2ccccn2)sc2ccccc12	-13.3%	/	/	-53.7*	-18.3%
O=C(NCCc1ccc(Cl)cc1)c1nc2sccn2c1-c1ccccc1	0.4%	/	-11.7%	5.2	/
O=C(NCCCc1ccccc1)c1ccc2oc(-c3ccncc3)nc2c1	0.2%	/	-6.1%	32.2	/
CCc1cccc(NC(=O)c2cc3c(=O)n(Cc4ccccc4)ccc3nc2C)c1	6.9%	?	-5.6%	-26.7*	31.0%
CN(Cc1ccsc1)C(=O)CCc1ccccc1	/	i	/	/	/
Fc1ccc(C2Cn3nnc(-c4nc(-c5ccc6c(c5)OCO6)no4)c3CO2)cc1 (stereo unspecified)	7.6%	i	1.3%	-27.8*	-15.7%
O=C1CC2(CCN(Cc3cccs3)CC2)Oc2cc(Cl)ccc21	1.2%	i	107.5%	-14.3	/
O=C(NCCN[S+](=O)([O-])c1cccc(C(F)(F)F)c1)c1cccc(-c2ccsc2)c1	-25.6%	/	-16.1%	-4.4	/
CCC(=O)c1cc(-c2ccc(Cl)cc2)n(-c2ccc(S(N)(=O)=O)cc2)c1C	-12.9%	/	/	-34.0*	?
O=C(NCc1ccco1)c1cc(-c2ccccc2F)cc2c1OCCN2Cc1cccnc1	?	28.2µM*	-1.9%	-29.9*	?
O=C(Nc1ccc(Cl)cc1)N1CCN(C(=O)c2nc3cccnc3n(CCc3ccccc3)c2=O)CC1	-10.9%	/	-21.1%	19.0	/
COc1ccccc1-c1cccc(C(=O)N2CCN(C(=O)c3ccccc3C)CC2)c1	-25.2%[12.5 µM]	/	-9.4%	1.1	/
Cc1ccc(S(=O)(=O)c2cnc(SCC(=O)Nc3ccc4c(c3)OCCO4)[nH]c2=O)cc1C	12.0%	i	7.7%	-25.2*	?
COc1cccc(-c2cc3c(=O)n(CCNC(=O)Cc4ccc(F)cc4)ccn3n2)c1	-2.4%	i	21.1%	-5.9	/
COc1cccc(NC(=O)C2CCN(S(=O)(=O)c3cc(-c4noc(C)n4)ccc3C)CC2)c1	-12.2%	i	-12.7%	-36.4*	-7.1%
CCc1oc2ccccc2c1C(=O)c1cc(I)c(O)c(I)c1	61.7%[23.9 µM]	/	-12.6%[25.6 µM]	-56.4*	3.55µM*
CC(=O)c1cccc(Nc2nc(-c3cccc(C)c3)nc3ccccc23)c1	-5.5%	?	52.3%	-38.8*	?
CCOC(=O)[C@@H]1[C@@H](OC)C(=O)N(C(C)C)C12CCN(C(=O)c1cc3ccccc3s1)CC2	/	/	/	13.3	/
COc1ccc(-c2nc(-c3c(C)noc3C)cc3cc(CN(C)C)oc23)cn1	-3.4%[87.6 µM]	31.6µM*	-10.8%[87.6 µM]	-48.7*	?
O=C(C1CCCC1)N1CCc2nc(-c3ccccc3)nc(-c3ccc(Cl)cc3)c2C1	-1.5%	?	1.0%	-4.7	/
CCOC(=O)c1c(C)n(-c2ccccc2)c2ccc(OC(=O)c3ccccc3NC(=O)C(C)C)cc12	?	?	?	-13.2	/
COc1cccc(N2CCN(S(=O)(=O)c3ccc(-c4cnc(C5CC5)o4)cc3)CC2)c1	1.6%	i	25.4%	-34.7*	?
Cc1ccc(S(=O)(=O)N2CCC(CCC(=O)NCCc3ccccc3)CC2)cc1	2.7%	/	-3.3%	1.7	/
SMILES	SNCA viab count	KDM5B inh	SNCA expr inhib	IP6K1 inhibitor	IP6K1 conf
O=S1(=O)NCC(O)c2sccc21 (stereo unspecified)	/	i	/	/	/
O=C(NCC(=O)N1CCCCC1)c1cccc(-c2ccsc2)c1	4.3%[87.6 µM]	/	117.3%[87.6 µM]	0.5	/
O=C(CSc1nc2c(cnn2-c2ccc(F)cc2)c(=O)[nH]1)Nc1ccc(Br)cc1	-2.2%	i	3.7%	-28.0*	-1.1%
CCOCC1(C)COc2ccc(C(=O)Nc3cccc(N(C)C)c3)cc2N1 (stereo unspecified)	-4.8%[87.6 µM]	?	-3.1%[87.6 µM]	-17.4	/
COc1ccc(C(=O)N2CCCC3(C2)Nc2cccnc2NC3=NC2CCCC2)cc1F (stereo unspecified)	-27.6%	?	4.5%	0.6	/
Cc1ccccc1NC(=O)c1c(C)oc2ccc(O)c(CN3CCCCCC3)c12	-10.3%	?	13.9%	-25.9*	-9.0%
